This note sets out measurements from PubChem BioAssay AID1159506 (National Center for Advancing Translational Sciences (NCATS), 2015).

In all, about 59,000 sequences were measured (the read-out: median about -0.00055, lowest 2% from about -2 on). The sample as a whole holds a higher share of the lowest values than the screen did.

The experiment in a line: Identification of proteins required for the processing of the EWS-FLI1 nascent transcript.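 Further: robust z of luciferase light less the median z of siRNAs with the same seed.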 The note with it: TC32 Ewing sarcoma NR0B1-luc vs CMV-luc (EWS-FLI1 target promoter against control promoter), 48 h; screened at 20 nM (by protocol). Summed up:
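Readout: OneGlo luminescence, 48 h post-transfection, TC32-NR0B1-luc vs TC32-CMV-luc in parallel. siRNA 20 nM final, RNAiMax lipid, 600 cells/well; z-score-MAD transformed, then seed-adjusted.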
UCAGAGUUGGUGACUAUGC against MUC21 showed a seed-corrected z-score of 0.222. Sequence UGAUGAAGUAGAGACGUGC against EXTL2 gave a seed-corrected z-score of 0.177. The sequence AAUCUAACAAAUGAAGGUG against EIF2A gave a seed-corrected z-score of 0.719. Then AAAGGGAUGCUCCAAGCGC against NME3, with 0.482; and ACAGAUAUAACACUCAUCG against ANO10, with -0.322. UCGUCUAUUGAUGAUGUCG against AQR: the seed-corrected z-score is -2.1. UCUCGAGUUAUGUGGUUGG against RAD51D registered a seed-corrected z-score of 0.265. In the case of UGAUGGUCAACUUGAUGCC against LCK it was -4.01; in that of UCUUUAAGAAUUGCACAUC against NAAA, -0.571. Then UACUUGACUGAAAUGUCUC against ZNF829, with -0.616. In the case of UUCAUUGCGAUUAGCCUGC against ANXA13 it was -0.522; in that of UCAUAUGGAACUCUAAAGC against PIK3CG, 0.358. AAAGAGGUGAUAGAGCACG against PAQR4 gave a seed-corrected z-score of -1.03. Then UAAUCGUUUCUACAAGAUC against ATF7IP, with -2.43; and UCUGUUGCUGCCUAAACUC against TMEM198B, with 0.298.

As for UAUGGAAUAAGUUGCUCGA against MED30, the seed-corrected z-score was -0.0259. Turning to UCCUUGUCCACAUGGAGAC against CREBZF, the seed-corrected z-score was -1.01. In turn, UAUGGGUUUGUUAAAAGGC against FUT6 displayed a seed-corrected z-score of -0.26.

For the sequence AGUCGAAUAACAUAUAUCC against NBPF14, the seed-corrected z-score is -2.13. In the case of UUCAUUAUCGAUUUUUGCC against CYB5R2 it was -0.288; in that of UAGGUAGAAGUGAUUGUUC against ZFAND4, 0.956. Consider AUAGUUGCGGAUGAAGUCU against KAZN, for which the seed-corrected z-score is -3.51. Sequence UGCUGCAUGACAUCCACCC against SORBS3 returned a seed-corrected z-score of 0.835. In turn, AAAGGUCAAUUCUUGAUGG against OR2L8 displayed a seed-corrected z-score of 1.81.

The sequence UUCACUUUCAGAUCGGGAC against C18orf25 registered a seed-corrected z-score of -1.35. Regarding UUCUCGUCGAGGUAGAUUU against ITM2C, the seed-corrected z-score was determined as 0.584.

As to UGCUCUAGCACAGUGUUCC against CCDC87, the seed-corrected z-score was -2.86. For UUACUUGUACCCGCUGUUC against RLTPR, the seed-corrected z-score was -0.488. Then UAGACUACCGGCUUCUUGC against CTRC, with -0.112; and UAUGGAGAGAGAAUAACUG against SDHC, with 0.151; and UUAGCUGCUAGAAACAAGG against CCNT1, with -2.99.

For the sequence UAACCGUUCCCGCAAACAC against TFAP2E, the seed-corrected z-score came to -0.2. As to UGACGUACAGCAUUGACAG against PHLPP2, the seed-corrected z-score stood at 0.366.

For the sequence AUCCCUUCAAUGGCCAUCC against ECHDC2, the seed-corrected z-score came to -0.995. Then UUUUCUAAUAUGCUAACUG against BMP8A, with -0.422; and UAACUGAUCAGACCACAAC against TUBA1A, with 0.266. AGAGUUUCUGGUAUAGACC against TAS2R38 came in with a seed-corrected z-score of -2.98.

Sequence GACAUGGCAGUGAGCUUCC against CBX2 showed a seed-corrected z-score of -0.4. UAAGGUUCUCCCUCACAGC against JAKMIP2 came in with a seed-corrected z-score of -0.785.

Sequence UUAAAGACUCGGUUCACUG against PLXNA3 gave a seed-corrected z-score of -1.44. In the case of UGCUGUUCUGUGCUGUUCC against ARID5A, the seed-corrected z-score was -2.31. Then UUAGCUUCCUCCAAAAUGC against LOC342293, with 1.1.

In turn, ACAAUGUAUACUGUAGUCC against CDHR2 showed a seed-corrected z-score of 0.247. For the sequence AAAGCUAUUAUCAUGUAGG against SLC35B3, the seed-corrected z-score was 0.789. Then AAGUUGAAGAUAAGAGUCC against C11orf63, with -0.178; and AGAGUUGUCAGAAGGGCGG against NCR2, with -5.82; and UAGAAUGUCAGUUGGUUCC against MID1IP1, with 0.366. The sequence UACGAUGAUAGCCUUGACC against CNOT10 registered a seed-corrected z-score of -0.215. UCGCUUGCAAAUAAUCUGC against ULK2: the seed-corrected z-score came out at -0.141. UUCUUGUACUGCACCAUCU against PHLDA1 showed a seed-corrected z-score of 2.51. In the case of UUUGUUUCGCUGGUCUUUG against RYBP it was -2.49; in that of AAACCAAGUAGCUUGAUGU against LOC647275, 0.229; in that of UUUGUCCUUAGUAAUGAAU against HOXA13, -0.568. Then UUUGAAAUCAACAUAGAGG against LINC00574, with -0.00543; and UUGGGUAGUAGCAUAGCCU against SYNC, with -2.19; and UAGGAAUCCUCGUUUAGUG against YWHAH, with 0.112. The sequence AAGAGUAAUAGGCAAUUUC against SLC19A2 registered a seed-corrected z-score of -0.574. UUACCAGAUAGGAUGAUCA against OR5P2 had a seed-corrected z-score of 0.365. Sequence AUCGAUGAUAGCCUGCUCG against ANXA8L1 showed a seed-corrected z-score of -2.86. UAUUGUGAUAUAGGCACCG against WDR26 returned a seed-corrected z-score of -1.57. In the case of UCCAUAAUCUGUUUCGCUG against INTS4 it was -1.43; in that of AAAGUUUCACUCUUUCUGG against TPT1P8, -0.645. In the case of AAGUGGACUUGAGAUGUGG against PPP1R1A, the seed-corrected z-score was -0.084. UUAGCAUUCCUGGAAUCCG against EIF5B: the seed-corrected z-score was -2.11. AAAACUUCAAAUACCAUGC against SRPK1 displayed a seed-corrected z-score of -1.05.

AAAACUAUUGGUUUCUUCC against GCOM1 showed a seed-corrected z-score of -0.0313. Then UUUGGAGAACUCCCUGGGC against FLYWCH1, with -0.00776; and UAAUGUACACCACAUUGGG against FAM198B, with -2.46. For the sequence ACCGUUAAAACAAGCUUCG against NBAS, the seed-corrected z-score was determined as 0.0519. In the case of UUCUGACUGAGAGCUAUGG against BNIP3L it was -0.338; in that of UCUAGAUCACCAAACAUCA against OR1N1, 0.571.

UGCUGAAACCUUGAUGUGC against CRTC3: the seed-corrected z-score came to 1.11. AUUCUGUUCAAACAUCUGG against EXOC3 yielded a seed-corrected z-score of -2.38. In the case of UUUGGUUGAAGGGACCCUC against OR1J2 it was 0.501.

In turn, UAUCGGAAAGAUAGCCUGG against PTPN3 came in with a seed-corrected z-score of 0.486. With UUUAGAACUGGUUAUUUUC against DEFB116, the seed-corrected z-score turned out to be 0.117. Sequence UUCGUAAUAAAGGAUCCAG against NF1 registered a seed-corrected z-score of 0.124. Turning to UCACUAAUAGGAUCUUCGC against RAB3GAP1, the seed-corrected z-score is 0.413. As for UGAGUUUCCAUGCAUAGGA against GOLGA7, the seed-corrected z-score is -3.67. Then AUGAUGUUCCUUGAAGUUC against DHRS2, with -0.594; and UCGUGGUCUUCUAUUGUUC against GRB14, with -0.556; and UACAGGUAGACCUCGUGGG against UPK3A, with 0.24. Turning to UAGCUGUGUGGAUCAGUGC against LOC642502, the seed-corrected z-score was -2.62. Then UGUGCACUAAUGCGAAUCG against MYO5C, with -0.13; and UGUAGGAUCUGUCUCCAGG against LOC728587, with -0.669; and UUGUUUACAAUUGAAACUC against RPS7, with 2.49.

UACAGUGCAGGAUCUUCUC against NBL1: the seed-corrected z-score was -0.461. Then AAACUAUACACGGUCGUCC against RFESD, with -0.265.

AAACUUAUACUUCUGGUAC against VBP1 had a seed-corrected z-score of -0.149. In the case of AACUAGAAUAAAGAAGAUG against SLC6A9, the seed-corrected z-score was 0.0838. The sequence UCAUAGUCCACGAGUUUCC against BIN2 showed a seed-corrected z-score of 0.142. Then UUCUGUAUCUGCUCCUUGU against PFDN2, with 1.09; and UCUGGAUCUAUUAAGCUGC against LRRFIP2, with -2.34; and UUCUUUUCCAGGUACGUGA against CCDC105, with -0.394. In the case of UAGUUGGUGAGGAUCACGG against REN it was -0.578; in that of AAAUCUGCACUCUUGGUCA against RGS11, -2.54; in that of AGAUUGUUAAGCAGCGUGU against C7orf43, 0.291.

Take UAAGUCCCAAUUCACUCUC against FAM134B: the seed-corrected z-score was 2.19. As for UCGCUUCCCAGAAUUGCUG against GPR65, the seed-corrected z-score was determined as 1.15.

UUGUUGAUCACUUUGACGG against IKZF3 yielded a seed-corrected z-score of 0.604.

Sequence AAACUGCUCGCUGUCAUUC against NCDN yielded a seed-corrected z-score of -2.2. Consider UUGUUUUCACUUCCAAUGC against FCAMR, for which the seed-corrected z-score was -0.0643. UACAUUGAAGCCUAUGGUU against ARF5: the seed-corrected z-score was 0.767.

Take AGUACUACCAAAGAGAUGG against TBC1D23: the seed-corrected z-score was 0.0728. ACCUUAGUAAGAUCCAUUC against OSBPL9 gave a seed-corrected z-score of 0.727. In the case of UUUAUAUCCAUAUCCUUUC against PPIC it was 0.0569; in that of UCAAUGAGAGUGCACAUCC against COPA, -3.73.

UUUUGAUGCUGUCUACAGG against METTL2B yielded a seed-corrected z-score of -1.55. Consider UGAGUUCCGACACUCCAUC against EIF4EBP1, for which the seed-corrected z-score worked out at 0.187. Regarding UCUUGAUAAGAGACCAGCU against PRR3, the seed-corrected z-score is 0.373.

UCUUGCUCUAGUGUCCUGG against DNAJC17 had a seed-corrected z-score of -2.46. Then UUCAGGUGGACGAACAGCG against ADAMTS8, with -0.634; and UUACAAAGAAGCACGUUCA against HOXB8, with 0.191. Consider UUUGAUUCUACUUCAAAAC against CBX3P2, for which the seed-corrected z-score was 0.167. In the case of UAAGUUCACUGUUCCAUAU against EDEM2 it was 0.761. Take ACGGUUUCAAUAUCUAACG against FAM160B1: the seed-corrected z-score was -14.4. Then UCUGGGAACACCCUCAGCA against GABRR2, with -0.593; and UUAAUGUAUGGGUUGACUC against PLS1, with -0.413. The sequence UGUAAAUUUGCACCGAUGG against RPTOR registered a seed-corrected z-score of -12.1. UCAGGUACGACUUUCGAUA against C1orf109 showed a seed-corrected z-score of -1.21.

In turn, UAAGAACAUAGUACAGCUC against LDB1 registered a seed-corrected z-score of -0.519. In the case of AUGUGGAUCAGAAGUAUCA against OR2T10 it was 0.476; in that of UAAUUGACCAGCUUACUAC against PRAMEF2, 1.04; in that of UCAGGGCAUAGAUAAGUGG against OR10W1, -2.86.

Regarding UUUCGAAUUAACGCAACUG against HECTD1, the seed-corrected z-score is 0.00197.

UGAAGGGAUAGUUUCUCUG against FZD10-AS1 yielded a seed-corrected z-score of -0.829. Then UUACGUAUGCACCAUUUGC against SLC35D1, with 0.196; and AAAAGAACCUCCAACAAUC against COX16, with -2. UGAGGUUAAAGAAGGUGAC against HRH3 registered a seed-corrected z-score of -0.214. In the case of UUAUAGUAUGCAGGAAUGG against FAM150B it was -1.67; in that of UAUGAAGAGGAGACCAACC against PSMD10, -0.0551. Consider AAACCUAAGAAUACAAGUU against SAR1A, for which the seed-corrected z-score turned out to be 0.849. Turning to UCCGAUGACACCAAGAGCG against REEP5, the seed-corrected z-score was determined as 0.932.
